The panel holds about 83,000 compounds, 20% with a hit somewhere; the sample as a whole holds those more often.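 Negative percent growth values reflect cell death: -40 means 40% of the cells present at the start died, and -100 means all died.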 Values without a mark were called inactive. Active and inactive are the calls of the source.
system: HS 578T breast; assay: NCI-60 one-dose screen, 48 h (100 = growth as untreated, 0 = no growth, -100 = all killed); details: 10 µM
Protocol: Growth inhibition of the HS 578T human tumor cell line is measured as a screen for anti-cancer activity. Cells are grown in 96 well plates and exposed to the test compound for 48 hours. Compounds are tested at a single concentration, which is 10^-5 M for most compounds. The reported endpoint is percent growth (GI% or GIPRCNT), where numbers from 0 - 100% represent growth inhibition, and numbers from -100% - 0 represent cell death. For example, a value of 40 represents 60% growth inhibition. A value of 0 means no net growth occurred over the course of the experiment. A value of -40 indicates 40% of cells at the beginning of the experiment died by the end of the experiment. A value of -100 means all cells are dead at the end of the experiment.
NCI-60 Human Tumor Cell Lines Screen was performed using the standard one-dose NCI protocol, which is described in more detail at https://dtp.cancer.gov/discovery_development/nci-60/default.htm.
Compounds with GIPRCNT values below 10 were considered active. Activity score was based on GIPRCNT using the following formula: […]
Score is 0 for GIPRCNT values of 100 or above, 50 for GIPRCNT values of 0, and 100 for GIPRCNT values of -100.

Q: How did the growth turn out when `S=c1[nH]ccn1-c1c(Cl)cccc1Cl` was run?
A: 109%

Q: `CN1CCC2(CC1)NC(=O)c1c(c3ccc(Cl)c(Cl)c3n1C)C2C#N` (stereo not given) was tested. Which growth did it give?
A: 71.1%

Q: Which growth does the source give for `CCCCCCCCCCCCCCCCN(C(C)c1ccccc1)S(=O)(=O)c1ccc(OC)c(N)c1` (stereo not given) here?
A: 126%

Q: For `COc1cc(C(=O)N2CCN(c3ccccc3OC)CC2)c(N)cc1OCCCN1CCN(c2ccccc2OC)CC1`, which growth is on record?
A: 99%

Q: With `COc1ccc2c(c1)O/C(=C\c1ccc([N+](=O)[O-])s1)C2=O` as the compound, how does the growth read?
A: 18.3%

Q: Which growth does the source give for `COc1ccc(-c2nn(-c3cccc(NC(=O)c4ccc5c(c4)OCCO5)c3)cc2-c2ccncc2)cc1Cl` here?
A: 1.38% (active)

Q: `CCN(CC)CCNC(=O)c1ccc(NC(C)=O)cc1` was tested. Which growth did it give?
A: 99.8%

Q: How did the growth turn out when `O=C1/C(=C\c2ccc(Cl)cc2)CN(C(=S)Nc2ccccc2)C/C1=C\c1ccc(Cl)cc1` was run?
A: -23.1% (active)

Q: How did the growth turn out when `CS(=O)(=O)Nc1ccc(Nc2c3ccccc3nc3cc(N)ccc23)cc1` was run?
A: 23.7%

Q: `O=c1oc2cc(OS(=O)(=O)c3ccccc3)ccc2c2c1CCCCC2` was tested. Which growth did it give?
A: 75.6%

Q: `CCOC(=O)N/N=C\C(C)=N\NC(=O)OCC` was tested. Which growth did it give?
A: 115%

Q: Which growth does the source give for `CCOC(=O)CNC(=O)CCCCSc1ncnc2nc[nH]c12` here?
A: 107%

Q: How did the growth turn out when `O=C1/C(=C\c2cn(C(=O)c3ccc(Cl)cc3)c3ccccc23)c2ccccc2N1C(=O)c1ccc(Cl)cc1` was run?
A: 80.5%

Q: With `Cc1cc(C)c2c(n1)sc1c(Nc3ccc(Cl)cc3)ncnc12` as the compound, how does the growth read?
A: 76.5%

Q: How did the growth turn out when `CC(=O)c1cc(Br)ccc1O` was run?
A: 108%

Q: `COc1ccc2c(c1)N(CCO)C1=C(C(=O)OC1)C2c1ccc(OC)c(OC)c1` (stereo not given) was tested. Which growth did it give?
A: 31%

Q: With `Cc1cc(Nc2ccc(Cl)cc2)nc(NCCCNc2ccnc3cc(Cl)ccc23)n1` as the compound, how does the growth read?
A: -53.4% (active)

Q: How did the growth turn out when `CCN1CCCC1CNC(=O)c1ncc(-c2ccc(C(F)(F)F)cc2)c(NC2CCCCCC2)n1` (stereo not given) was run?
A: 92.1%

Q: With `CCN(CC)CCSCCN(CC)CC` as the compound, how does the growth read?
A: 106%

Q: With `O=C1C(=O)c2ccccc2C(O)=C1CCCc1ccc(C2CCCCCC2)cc1` as the compound, how does the growth read?
A: 115%

Q: With `COc1cc(-c2nnc(-c3c(-c4ccc(F)cc4)nc4ccccn34)o2)cc(OC)c1OC` as the compound, how does the growth read?
A: 68.1%

Q: Which growth does the source give for `COc1cc(-c2cc(/C=C3\C(=O)Nc4cc(Cl)ccc43)[nH]n2)cc(OC)c1OC` here?
A: 12.6%

Q: With `CCc1ccc2c(c1)N(CCO)C1=C(C(=O)OC1)C2c1cc(OC)c(OC)c(OC)c1` (stereo not given) as the compound, how does the growth read?
A: 1.11% (active)

Q: With `CCCCCCCCN(CCCCCCCC)CCCCCCCCCN1CCCc2cc(OC)ccc21` as the compound, how does the growth read?
A: 91.3%

Q: Which growth does the source give for `CCOC(=O)C(CSC(c1ccccc1)(c1ccccc1)c1ccccc1)NC(=O)C(CSC(c1ccccc1)(c1ccccc1)c1ccccc1)NC(c1ccccc1)(c1ccccc1)c1ccccc1` (stereo not given) here?
A: 99.5%

Q: How did the growth turn out when `O=C(O)C(SC(C(=O)O)c1ccccc1)c1ccccc1` (stereo not given) was run?
A: 113%

Q: With `CCCCOC(=O)Oc1ccc(C(=O)Oc2ccc(OCC)cc2)cc1` as the compound, how does the growth read?
A: 94.5%

Q: For `CC1(C)Cc2c(sc3ncn4nc(-c5ccc(O)cc5)nc4c23)CO1`, which growth is on record?
A: 65.3%

Q: How did the growth turn out when `O=C1/C(=C\c2ccccc2)CN(C(=O)c2ccccc2F)C/C1=C\c1ccccc1` was run?
A: -10.1% (active)

Q: For `COc1cc(CNc2ccccc2C(=O)N2CCN(C(=O)c3cc(-c4cc(OC)c(OC)c(OC)c4)n4nc(-c5ccccc5)cc4n3)CC2)cc(OC)c1OC`, which growth is on record?
A: 42.9%

Q: How did the growth turn out when `Nc1ccc2cc(S(=O)(=O)O)cc(O)c2c1N=Nc1ccc(F)cc1` was run?
A: 111%

Q: Which growth does the source give for `CC(C)(C#N)Nc1ccccc1` here?
A: 105%

Q: For `O=C1/C(=C\c2ccc(F)cc2)CN(C(=O)c2ccccc2F)C/C1=C\c1ccc(F)cc1`, which growth is on record?
A: 11.8%

Q: For `FC(F)(F)c1ccc(-c2cnc(-n3cc(COCCN4CCCCC4)nn3)nc2NC2CCCCCC2)cc1`, which growth is on record?
A: 61.3%

Q: `N#CCCN1C/C(=C/c2ccc(Cl)cc2)C(=O)/C(=C/c2ccc(Cl)cc2)C1` was tested. Which growth did it give?
A: -9.16% (active)

Q: With `CSc1cc(SC)ncn1` as the compound, how does the growth read?
A: 115%

Q: For `COc1ccc2c(c1)[n+]([O-])c(C#N)c(NC(=O)c1ccco1)[n+]2[O-]`, which growth is on record?
A: 92.5%

Q: With `CCOC(=O)N1C/C(=C/c2ccc(Cl)cc2)C(=O)/C(=C/c2ccc(Cl)cc2)C1` as the compound, how does the growth read?
A: 63.9%

Q: For `O=C1OCC2=C1C(c1cccc(Cl)c1)c1cc3c(cc1N2CCO)CCC3` (stereo not given), which growth is on record?
A: -1.05% (active)

Q: How did the growth turn out when `Cc1ncc(-c2ccoc2)c(NC2CCCCCC2)n1` was run?
A: 111%

Source: PubChem BioAssay (NCI)
